# Measurements: the supplement of paper PMC8371130
# Where a name gives a salt, the structure may show the parent alone.
# System: HL-1
# Experiment: relative cell viability (CellTiter-Glo) vs DMSO control (% of DMSO control); higher = more viable cells
# How it was run: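 Compounds at 40, 200, 1000 or 5000 nM in 0.01% DMSO were added to HL-1 mouse atrial cardiomyocytes plated at 1000 cells per well in 384-well plates. The next day, cells were exposed to 1% O2 for 48 h and then reoxygenated for 24 h, or left in normoxia for the same time. Viability was read with CellTiter-Glo luminescence and normalised to vehicle-treated controls.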
# [1] = oxygen condition: hypoxia 48 h (1% O2) + reoxygenation 24 h, 40 nM
# [2] = oxygen condition: hypoxia 48 h (1% O2) + reoxygenation 24 h, 200 nM
# [3] = oxygen condition: hypoxia 48 h (1% O2) + reoxygenation 24 h, 1000 nM
# [4] = oxygen condition: hypoxia 48 h (1% O2) + reoxygenation 24 h, 5000 nM
# [5] = oxygen condition: normoxia 72 h, 40 nM
# [6] = oxygen condition: normoxia 72 h, 200 nM
# [7] = oxygen condition: normoxia 72 h, 1000 nM
# [8] = oxygen condition: normoxia 72 h, 5000 nM
SMILES,relative cell viability [1],relative cell viability [2],relative cell viability [3],relative cell viability [4],relative cell viability [5],relative cell viability [6],relative cell viability [7],relative cell viability [8]
OCCOCCN1CCN(C2=Nc3ccccc3Sc3ccccc32)CC1 [Quetiapine fumarate],98.9,104,106,104,103,106,108,108
CCCCC[C@H](O)/C=C/[C@H]1[C@H](O)CC(=O)[C@@H]1CCCCCCC(=O)O [Alprostadil],104,106,107,107,108,102,111,101
C[C@@H](O)[C@H]1C(=O)N2C(C(=O)OCOC(=O)C(C)(C)C)=C(SC3CN(C4=NCCS4)C3)[C@H](C)[C@H]12 [Tebipenem pivoxil],98.3,102,99.2,91.2,96.9,92.7,101,93.4
NC(=O)NO [Hydroxyurea],101,109,109,108,108,103,109,110
COC(=O)C1=C(C)NC(C)=C(C(=O)OCCN(C)Cc2ccccc2)C1c1cccc([N+](=O)[O-])c1 (stereo not given) [Nicardipine HCl],107,111,112,114,107,106,105,122
CCN(CC)CCNC(=O)c1c(C)[nH]c(/C=C2\C(=O)Nc3ccc(F)cc32)c1C [Sunitinib Malate],106,109,107,115,105,119,114,111
COc1ccc2c(c1)C(=O)N(CCc1ccc(S(=O)(=O)NC(=O)NC3CCCCC3)cc1)C(=O)C2(C)C [Gliquidone],97.7,108,102,113,96.6,114,110,116
C[C@]12CCC3=C4CCC(=O)C=C4CC[C@H]3[C@@H]1CC[C@@]2(O)CC#N [Dienogest],103,104,106,103,105,102,107,107
CN1CCN(CCCN2c3ccccc3Sc3ccc(Cl)cc32)CC1 [Prochlorperazine Dimaleate],114,111,106,113,98.7,99.3,102,105
COc1ccc(CNc2nc(N3CCC[C@H]3CO)ncc2C(=O)NCc2ncccn2)cc1Cl [Avanafil],91.6,99.7,97.5,103,101,102,97.1,107
O=C1C(O)=C([C@H]2CC[C@H](c3ccc(Cl)cc3)CC2)C(=O)c2ccccc21 [Atovaquone],98.8,103,113,112,98.2,104,98.5,115
Cc1cc2c(cc1S(N)(=O)=O)S(=O)(=O)CCC2 [Meticrane],101,101,105,103,102,104,102,112
CCCCC(=O)O[C@H]1CC[C@H]2[C@@H]3CCc4cc(O)ccc4[C@H]3CC[C@]12C [Estradiol valerate],100,103,108,108,98.8,103,102,118
O=C(NCCO[N+](=O)[O-])c1cccnc1 [Nicorandil],101,105,108,102,104,98.1,99.2,102
CS(=O)(=O)CCNCc1ccc(-c2ccc3ncnc(Nc4ccc(OCc5cccc(F)c5)c(Cl)c4)c3c2)o1 [Lapatinib Ditosylate],107,116,116,84.4,107,115,122,61.7
COCCCC/C(=N\OCCN)c1ccc(C(F)(F)F)cc1 [Fluvoxamine maleate],101,109,94.9,94.7,109,98.3,106,95.2
CC(C)NCC(O)COc1cccc2ccccc12 (stereo not given) [Propranolol HCl],99.8,109,103,109,107,100,92.5,106
OCCOCCN1CCN(C(c2ccccc2)c2ccc(Cl)cc2)CC1 (stereo not given) [Hydroxyzine 2HCl],104,107,109,114,102,107,105,109
Nc1nc(N)nc(-c2cc(Cl)ccc2Cl)n1 [Irsogladine],101,104,107,109,98.2,104,108,107
O=C1CN2Cc3c(ccc(Cl)c3Cl)N=C2N1 [Anagrelide HCl],97.6,98.7,97.5,108,99.8,100,105,111

SMILES,relative cell viability [1],relative cell viability [2],relative cell viability [3],relative cell viability [4],relative cell viability [5],relative cell viability [6],relative cell viability [7],relative cell viability [8]
O=c1oc2cc(O)ccc2s1 [Tioxolone],106,104,108,110,107,109,113,106
Cn1c(CNc2ccc(C(=N)N)cc2)nc2cc(C(=O)N(CCC(=O)O)c3ccccn3)ccc21,104,96,102,108,102,102,102,106
CC(C)C(=O)Nc1ccc([N+](=O)[O-])c(C(F)(F)F)c1 [Flutamide],108,102,101,38.7,98.3,101,105,37
O=P(O)(O)C(O)(Cc1cccnc1)P(=O)(O)O [Risedronic acid],94,101,96.4,71.4,99,108,105,107
Cc1nc2n(c(=O)c1CCN1CCC(c3noc4cc(F)ccc34)CC1)CCCC2 [Risperidone],104,109,106,113,104,109,104,114
CN1CC2c3ccccc3Oc3ccc(Cl)cc3C2C1 (stereo not given) [Asenapine],105,104,108,106,111,101,103,111
COc1ccccc1OCC(O)CN1CCN(CC(=O)Nc2c(C)cccc2C)CC1 (stereo not given) [Ranolazine],85,102,98,112,105,102,107,118
CN1[C@@H]2CC[C@H]1C[C@@H](OC(=O)c1c[nH]c3ccccc13)C2 [Tropisetron],99.6,103,100,104,98.7,101,104,66
CCCc1nn(C)c2c(=O)[nH]c(-c3cc(S(=O)(=O)N4CCN(C)CC4)ccc3OCC)nc12 [Sildenafil citrate],99.7,102,105,104,107,103,101,109
COc1nc(C)nc(Cl)c1NC1=NCCN1 [Moxonidine],103,97.1,99.6,112,110,103,107,111
CCN(CC)C(=O)/C(C#N)=C/c1cc(O)c(O)c([N+](=O)[O-])c1 [Entacapone],101,105,103,108,100,111,103,114
CCC(=O)O[C@@H](O[P@](=O)(CCCCc1ccccc1)CC(=O)N1C[C@H](C2CCCCC2)C[C@H]1C(=O)O)C(C)C [Fosinopril sodium],106,99.9,101,108,101,103,106,111
CC(=O)O[C@@]12CO[C@@H]1C[C@H](O)[C@@]1(C)C(=O)[C@H](O)C3=C(C)[C@@H](OC(=O)[C@H](O)[C@@H](NC(=O)OC(C)(C)C)c4ccccc4)C[C@@](O)([C@@H](OC(=O)c4ccccc4)[C@H]21)C3(C)C [Docetaxel],26.9,24.1,27.2,29.3,19.3,23,22.6,23.6
CN(C(=O)CN(CCO)CC(=O)N(C)C(C)(C)Cc1ccccc1)C(C)(C)Cc1ccccc1 [Oxethazaine],102,103,106,115,99.2,103,97.9,128
Cc1cccc(C)c1OCC(C)N (stereo not given) [Mexiletine HCl],108,105,104,121,103,105,107,123
COC(=O)[C@H]1[C@H]2C[C@@H]3c4[nH]c5cc(OC)ccc5c4CCN3C[C@H]2C[C@@H](OC(=O)c2cc(OC)c(OC)c(OC)c2)[C@@H]1OC [Reserpine],112,106,107,110,102,103,103,113
CC[C@@H](CO)NCCN[C@@H](CC)CO [Ethambutol HCl],100,93.4,102,112,90.2,91.3,102,3.47
CSc1ccc2c(c1)N(CCC1CCCCN1C)c1ccccc1S2 (stereo not given) [Thioridazine HCl],101,108,101,107,98.9,101,98.7,108
CC(C)NCC(O)COc1ccc(COCCOC(C)C)cc1 (stereo not given) [Bisoprolol],93.2,103,87.2,101,90.8,101,85.4,108
Cc1nc2c([nH]1)-c1ccccc1N(C(=O)c1ccc(NC(=O)c3ccccc3-c3ccccc3)cc1)CC2 [Conivaptan HCl],100,98.8,46.4,47.7,98,84.2,89.2,36.5
